# Measurements reported in PubChem BioAssay AID1521 (The Scripps Research Institute Molecular Screening Center, 2009).
# The list shows a part of the results. Active and inactive are the calls of the source.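 How the source made its calls: active means mean inhibition above the hit cutoff derived in the earlier primary screen (cut at about 25% in these data); inactive means the rest.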
# Assay: reduced survival of JAK2V617F-driven Ba/F3 cells – cell-based, Ba/F3 EpoR-JAK2V617F, luminescence, triplicate, JAK2V617F inhibitor project, confirmation (AID 1521);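 further: 0% = DMSO-treated cells and 100% = JAK inhibitor I control wells; higher means lower luminescence from reduced cell ATP and viability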
# Settings: Ba/F3 EpoR-JAK2V617F viability, CellTiter-Glo luminescence; at 5.6 µM; active compounds read high
structure (smiles),measurement,value
CN(C)CC1Oc2ccccc2OC1(O)c1ccccc1 (stereo unspecified),inhibition,98.7% (active)
